Among the data in PubChem BioAssay (NCATS) are Potency values, retold here.

Assay [1] can be described thus: Quantitative High-Throughput drug screen in 47 multiple myeloma cell lines against the NCATS MIPE library collection: INA6_PLB cell viability assay (AID 1918965; further: nearly all actives have a fitted effect of over 55% in size; further: potency means the concentration at half of the fitted maximal effect). Put shortly: (§1)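 Relative luminescence from CellTiter-Glo served as the viability signal, referenced to DMSO-treated (100%) and cell-free medium (0%) controls. Treatment lasted 48 hours at 37C with 500 cells per well.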

Assay [2] is described as follows: Quantitative High-Throughput drug screen in 47 multiple myeloma cell lines against the NCATS MIPE library collection: H1112_PLB cell viability assay (AID 1918967; further: nearly all actives have a fitted effect of over 30% in size; further: potency means the concentration at half of the fitted maximal effect). In short, it runs like this:
(§2)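 CellTiter-Glo ATP luminescence gave viability after 48 h compound treatment at 37C of 500 multiple myeloma cells per well. Normalisation used DMSO-only wells as 100% and media-only wells as 0% viability; primary qHTS of approved and investigational drugs.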

Assay [3] in a line: Quantitative High-Throughput drug screen in 47 multiple myeloma cell lines against the NCATS MIPE library collection: Karpas25_ECACC cell viability assay (AID 1918968; further: nearly all actives have a fitted effect of over 35% in size; further: potency means the concentration at half of the fitted maximal effect). Put shortly:
as §2

The nature of assay [4]: Quantitative High-Throughput drug screen in 47 multiple myeloma cell lines against the NCATS MIPE library collection: KMS27_JCRB cell viability assay (AID 1918970). Further: nearly all actives have a fitted effect of over 30% in size. Further: potency means the concentration at half of the fitted maximal effect. The conditions noted are these: KMS27 myeloma cells, CellTiter-Glo ATP viability, 48 h; viability (% of DMSO): at 45.8 µM (top of the series). In short, it runs like this:
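Viability inhibition screen, 48 h compound exposure, luminescent ATP read-out.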
(In general: In ATP-based viability assays light output follows the ATP content of the culture.)

Assay [5] in a line: Quantitative High-Throughput drug screen in 47 multiple myeloma cell lines against the NCATS MIPE library collection: KMS12BM_JCRB cell viability assay (AID 1918971). Further: nearly all actives have a fitted effect of over 35% in size. Further: potency means the concentration at half of the fitted maximal effect. Put shortly:
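Steps: seed 500 cells per well; pin-transfer MIPE 4.0 library; incubate 48 h at 37C, 5% CO2, humidified; add CellTiter-Glo, 5 min room temperature; read luminescence.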

The nature of assay [6]: Quantitative High-Throughput drug screen in 47 multiple myeloma cell lines against the NCATS MIPE library collection: KMS12PE_JCRB cell viability assay (AID 1918972). Further: nearly all actives have a fitted effect of over 30% in size. Further: potency means the concentration at half of the fitted maximal effect. Put shortly: as §1
A short description of assay [7]: Quantitative High-Throughput drug screen in 47 multiple myeloma cell lines against the NCATS MIPE library collection: JJN3_DSMZ cell viability assay (AID 1918966; further: nearly all actives have a fitted effect of over 50% in size; further: potency means the concentration at half of the fitted maximal effect). Put shortly: as §2
Assay [8] can be described thus: Quantitative High-Throughput drug screen in 47 multiple myeloma cell lines against the NCATS MIPE library collection: JIM1_ECACC cell viability assay (AID 1918964). Put shortly: as §2

Each structure is given as a SMILES string. Results filed as inconclusive are left out. The source made the active and inactive calls. The call rests on the fitted dose curve; in most records, active means well fitted cell-killing curve with a large enough effect; inconclusive means small, poorly fitted or top-dose-only effect, or effect the other way; inactive means no such curve, though single readings can be large or run the other way.

Take `OC[C@H]1O[C@@H](O[C@H]2[C@@H](O)[C@@](O)(CO)O[C@@H]2CO)[C@H](O)[C@@H](O)[C@@H]1O`: the Potency result in assay [1], in assay [2], in assay [3], in assay [4], in assay [5] and in assay [6] was “inactive” throughout.
Consider `CN[C@@H]1[C@@H](O)[C@@H](O[C@@H]2[C@@H](O)[C@H](O[C@H]3O[C@H](CN)[C@@H](O)[C@H](O)[C@@H]3O)[C@@H](N)C[C@@H]2NC(=O)[C@@H](O)CN)OC[C@]1(C)O`, for which the Potency entry in assay [1] and in assay [7] was “inactive” in each case.
Consider `CN(CC=CC#CC(C)(C)C)Cc1cccc2ccccc12`, for which the Potency result in assay [8], in assay [4] and in assay [6] was “inactive” each time.
For `COc1ccc2nc3cc(Cl)ccc3c(Nc3cc(CN4CCCC4)c(O)c(CN4CCCC4)c3)c2n1`, the Potency is 7.43 µM (active) in assay [1], 18.7 µM (active) in assay [2], 14.8 µM (active) in assay [3] and 11.8 µM (active) in assay [5].
With `CSc1cccc(Nc2ncc3cc(-c4c(Cl)cccc4Cl)c(=O)n(C)c3n2)c1`, the Potency is 0.059 µM (active) in assay [1]; 3.32 µM (active) in assay [7]; 0.0662 µM (active) in assay [4]; 1.32 µM (active) in assay [5]; 0.059 µM (active) in assay [6]. Besides, the Potency entry in assay [2] is “inactive”.
Regarding `COc1c(C)c2c(c(O)c1CC=C(C)CCC(=O)OCCN1CCOCC1)C(=O)OC2`, the Potency is 1.87 µM (active) in assay [1]; 3.32 µM (active) in assay [2]; 4.18 µM (active) in assay [3]; 2.09 µM (active) in assay [4]; 4.18 µM (active) in assay [5]; 3.72 µM (active) in assay [6].
With `O=c1[nH]c(=O)n([C@H]2C[C@@H](O)[C@@H](CO)O2)cc1I`, the Potency result in assay [8], in assay [7], in assay [2], in assay [3], in assay [4] and in assay [5] was “inactive” each time. Besides, in assay [6], the Potency is 1.48 µM (active).
`CCCC1OC2C[C@@H]3[C@H]4CCC5=CC(=O)C=C[C@]5(C)[C@H]4C(O)C[C@]3(C)[C@]2(C(=O)CO)O1` (stereo not given in full): the Potency result in assay [1], in assay [2], in assay [4] and in assay [6] was “inactive” each time. Further, the Potency in assay [3] was 0.0132 µM (active); in assay [5], 20.9 µM (active).
For `CCCCN(CCCC)CC(O)c1cc(Cl)cc2c1-c1ccc(Cl)cc1C2=Cc1ccc(Cl)cc1` (stereo not given), the Potency was 18.7 µM (active) in assay [1], 18.7 µM (active) in assay [7], 26.4 µM (active) in assay [2] and 23.5 µM (active) in assay [3]. Besides, in assay [6], the Potency entry was “inactive”.
Consider `Cn1cnc(-c2cc3nccc(Oc4ccc(NC(=S)NC(=O)Cc5ccccc5)cc4F)c3s2)c1`, for which the Potency in assay [1] is 6.62 µM (active); in assay [7], 16.6 µM (active); in assay [4], 23.5 µM (active).
On to `CC(C)C[C@@H](N)[C@H](O)C(=O)N[C@H](C(=O)N[C@H](C(=O)N[C@@H](CC(=O)O)C(=O)O)C(C)C)C(C)C`, for which the Potency entry in assay [8], in assay [4], in assay [5] and in assay [6] was “inactive” in each case.
`C[C@H]1O[C@@H](n2cc(F)c(=O)[nH]c2=O)[C@H](O)[C@H]1O`: the values for the Potency in assay [1], in assay [3] and in assay [5] were 13.2 µM (active), 18.7 µM (active) and 16.6 µM (active), respectively. The Potency result in assay [7] was “inactive”.
For `CN(C)CCCNC(=O)c1ccc(-c2cc(O)c3ncccc3c2)cc1`, the Potency in assay [1] is 20.9 µM (active); in assay [7] it was 20.9 µM (active); in assay [3], 18.7 µM (active); in assay [5] it was 9.35 µM (active); in assay [6], 20.9 µM (active).
Turning to `c1ccc(-c2oc3ncnc(NC[C@@H]4CCCO4)c3c2-c2ccccc2)cc1`, the Potency is 16.6 µM (active) in assay [1]; 16.6 µM (active) in assay [7]; 4.69 µM (active) in assay [4]; 23.5 µM (active) in assay [5]; 4.69 µM (active) in assay [6]. Moreover, in assay [2], the Potency entry is “inactive”.
For the molecule `CN(C)CCN(C)C(=O)c1ccc(NC(=O)Nc2ccc(-c3nc(N4CCOCC4)c4ccn(CC(F)(F)F)c4n3)cc2)cc1`, the Potency is 0.0372 µM (active) in assay [7]; 3.32 µM (active) in assay [2]; 0.001 µM (active) in assay [4]; 0.209 µM (active) in assay [5]; 0.132 µM (active) in assay [6].
Take `O=C(Nc1cccc2c(=O)cc(-c3nn[nH]n3)oc12)c1ccc(OCCCCc2ccccc2)cc1`: the Potency in assay [1] is 18.7 µM (active); in assay [3], 18.7 µM (active); in assay [6], 20.9 µM (active).
As for `CN1C(=O)C[C@H](C(=O)N[C@@H](Cc2cnc[nH]2)C(=O)N2CCC[C@@H]2C(N)=O)NC1=O`, the Potency entry in assay [2] and in assay [6] was “inactive” each time. Further, the Potency in assay [5] was 16.6 µM (active).
With `Cc1ccccc1C(=O)c1ccc(Nc2ccc(Br)cc2N)cc1Cl`, the Potency was 18.7 µM (active) in assay [1]; 18.7 µM (active) in assay [3]; 6.62 µM (active) in assay [4]; 14.8 µM (active) in assay [5]; 7.43 µM (active) in assay [6].
In the case of `COc1ccc(-c2ccc3ncc4c(c3c2)n(-c2ccc(N3CCNCC3)c(C(F)(F)F)c2)c(=O)n4C)cn1`, the Potency was 0.0066 µM (active) in assay [7], 0.0935 µM (active) in assay [2] and 0.332 µM (active) in assay [5].
For `O=S(=O)(O)c1ccc2cc(N=Nc3cc(S(=O)(=O)O)c4cccnc4c3O)ccc2c1`, the Potency in assay [7] is 18.7 µM (active); in assay [5], 16.6 µM (active). The Potency result in assay [3], in assay [4] and in assay [6] was “inactive” in each case.
Turning to `COc1cc2c(cc1OC)[C@@H]1Cc3ccc(OC)c(OC)c3CN1CC2`, the Potency in assay [7] is 20.9 µM (active); in assay [3] it was 16.6 µM (active); in assay [5], 18.7 µM (active); in assay [6], 0.332 µM (active). Also, the Potency entry in assay [2] and in assay [4] was “inactive” each time.
Take `COc1cc(N2CCN(C)CC2)ccc1Nc1nc(N)c(C(=O)c2c(Cl)cccc2Cl)s1`: the Potency entry in assay [2] was “inactive”. Moreover, the Potency in assay [4] and in assay [6] was 23.5 µM (active) in each case.
